{
  "source": "PubChem BioAssay (EPA / NIEHS)",
  "note": "Several values for one entry are separate records, joined by “and”; a condition that tells them apart may be missing. Equal values may be shown once. Activity calls are given as the source filed them. The calls were made as follows: active = hit-call score of the fitted dose curve at least 0.9, where 1 is the maximum; inactive = score below 0.9.",
  "data": [
    {"assay": "BSK_hDFCGF_SRB: Viability Assessment in the BioMAP Diversity Plus: hDFCGF Assay (AID 2283061);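 also: cells exposed to compound for 24 h before the read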", "details": "primary human foreskin fibroblasts", "procedure": "BSK_hDFCGF is a cell-based, multiplexed-readout assay that uses foreskin fibroblast, a human skin primary cell, with measurements taken at 24 hours after chemical dosing in a 96-well plate.BSK_hDFCGF_SRB is an assay component measured in the BSK_hDFCGF assay. It measures 0.1% sulforhodamine related to cell death using Sulforhodamine staining technology.Data from the assay component BSK_hDFCGF_SRB was analyzed into 1 assay endpoint. This assay endpoint, BSK_hDFCGF_SRB, was analyzed with bidirectional fitting relative to DMSO as the negative control and baseline of activity. Using a type of viability reporter, gain or loss-of-signal activity can be used to understand changes in the signaling. Furthermore, this assay endpoint can be referred to as a primary readout, because this assay has produced multiple assay endpoints where this one serves a signaling function. To generalize the intended target to other relatable targets, this assay endpoint is annotated to the cell morphology intended target family, where the subfamily is cell conformation.\nThe levels of cell surface (or secreted, indicated by the prefix \"s\") biomarker endpoints were measured by ELISA. Overt cytotoxicity to cells in confluent adherent cultures (all systems other than the BT system) was assessed by measuring total protein levels using sulforhodamine B (SRB) staining in parallel cultures at the time of biomarker measurements, indicated as SRB endpoints. For proliferation assays for adherent cell types, individual cell types are cultured at sub-confluence and relative cell numbers quantified by SRB staining at time points optimized for each system (48 h: 3C and CASM3C systems; 72 h: BT and HDF3CGF systems; 96 h: SAg system). SRB was performed by staining cells with 0.1% SRB after fixation with 10% TCA and reading wells at 560 nm.Viability and proliferation of PBMC (T cells) was quantified by Alamar Blue reduction for the SAg and BT systems. For PBMC viability (referred to as PBMC Cytotoxicity within the assay endpoint names), cells were plated (75,000/well in a 96-well plate) and then chemical samples added for 1 h before addition of activators, SEB and TSST-1 (20 ng/mL final concentration each). Cells were incubated for 90 h. Then, Alamar Blue (20 uL/well) (Invitrogen, Cat DAL1100) was added for 6 h, and the plates were read with a fluorescence microplate reader at 546/580 nm (excitation/emission). For PBMC proliferation, cells were plated and activated as above but incubated for only 16 h prior to addition of Alamar Blue. Plates were read after 6 h.", "values": [
      {"smiles": "CC(C)c1ccc(C(C)C)cc1", "AC50": "36.1 µM (active)"},
      {"smiles": "CCCCCCCCC=O", "outcome": "inactive"},
      {"smiles": "C#C[C@]1(O)CC[C@H]2[C@@H]3CCC4=Cc5oncc5C[C@]4(C)[C@H]3CC[C@@]21C", "outcome": "inactive"},
      {"smiles": "O=P(c1ccccc1)(c1ccccc1)c1ccccc1", "outcome": "inactive"},
      {"smiles": "OC1OC[C@@H](O)[C@H](O)[C@H]1O", "note": "(stereo not given in full)", "outcome": "inactive"},
      {"smiles": "O=C(O)c1cn(C2CC2)c2cc(N3CCNCC3)c(F)cc2c1=O", "outcome": "inactive"},
      {"smiles": "O=C=NC1CCC(CC2CCC(N=C=O)CC2)CC1", "note": "(stereo not given)", "outcome": "inactive"},
      {"smiles": "C=C[Si](OCC)(OCC)OCC", "outcome": "inactive"},
      {"smiles": "N#Cc1ccc(CC(=NNC(=O)Nc2ccc(OC(F)(F)F)cc2)c2cccc(C(F)(F)F)c2)cc1", "outcome": "inactive"},
      {"smiles": "O=C(O)C[C@H](O)C[C@H](O)/C=C/c1c(C2CC2)nc2ccccc2c1-c1ccc(F)cc1", "outcome": "inactive"},
      {"smiles": "COC(=O)c1ccc(C)cc1", "outcome": "inactive"},
      {"smiles": "O=[N+]([O-])c1cc(C(F)(F)F)ccc1Cl", "outcome": "inactive"},
      {"smiles": "CCc1c(C)cc(N)c(CC)c1N", "outcome": "inactive"},
      {"smiles": "C[C@H]1C[C@@H]2[C@H]([C@@H](O)C[C@@]3(C)[C@H]2CC[C@]3(O)C(=O)CO)[C@@]2(C)C=CC(=O)C=C12", "AC50": "394 nM (active) and 339 nM (active)"},
      {"smiles": "Cc1ccc(O)c(C(C)(C)C)c1", "AC50": "29.6 µM (active)"},
      {"smiles": "CC(=O)/C=C/C1=C(C)CCCC1(C)C", "outcome": "inactive"},
      {"smiles": "C=CCOC(=O)CCC1CCCCC1", "outcome": "inactive"},
      {"smiles": "CN(CCOc1ccc(CC2SC(=O)NC2=O)cc1)c1ccccn1", "note": "(stereo not given)", "outcome": "inactive"},
      {"smiles": "CC(=O)O[C@]1(C(C)=O)CC[C@H]2[C@@H]3C[C@H](C)C4=CC(=O)CC[C@]4(C)[C@H]3CC[C@@]21C", "outcome": "inactive"},
      {"smiles": "CCCCC(CC)COCCC#N", "note": "(stereo not given)", "outcome": "inactive"},
      {"smiles": "Nc1cc([N+](=O)[O-])ccc1O", "AC50": "1.16 µM (active) and 826 nM (active)"},
      {"smiles": "Cc1cc(C2(c3cc(C)c(O)cc3C)OS(=O)(=O)c3ccccc32)c(C)cc1O", "outcome": "inactive"},
      {"smiles": "CNC[C@H](O)c1cccc(O)c1", "outcome": "inactive"},
      {"smiles": "Nc1cc([N+](=O)[O-])ccc1Cl", "outcome": "inactive"},
      {"smiles": "CC(=O)OCCC(C)CC(C)(C)C", "note": "(stereo not given)", "outcome": "inactive"},
      {"smiles": "O=C1CCCCCCCCCCCCCCO1", "outcome": "inactive"},
      {"smiles": "c1ccc2c(c1)c1cccc3ccc4cccc2c4c31", "outcome": "inactive"},
      {"smiles": "NCCNCCN", "outcome": "inactive"},
      {"smiles": "CCCCCCCCCC=O", "outcome": "inactive"},
      {"smiles": "c1ccc2sc(SN(C3CCCCC3)C3CCCCC3)nc2c1", "AC50": "4.26 µM (active)"},
      {"smiles": "CCC(=O)OCc1ccccc1", "outcome": "inactive"},
      {"smiles": "OC[C@H]1O[C@H](O[C@]2(CCl)O[C@H](CCl)[C@@H](O)[C@@H]2O)[C@H](O)[C@@H](O)[C@H]1Cl", "outcome": "inactive"},
      {"smiles": "BrC1CCC(Br)C(Br)CCC(Br)C(Br)CCC1Br", "note": "(stereo not given)", "AC50": "1.5 µM (active)"},
      {"smiles": "CC1COc2ccccc2N1C(=O)C(Cl)Cl", "note": "(stereo not given)", "AC50": "20 µM (active)"},
      {"smiles": "CC(=O)Nc1ccccc1O", "outcome": "inactive"},
      {"smiles": "Cc1ccc2n[nH]nc2c1", "outcome": "inactive"},
      {"smiles": "O=C1OC2(c3cc(Br)c(O)c(Br)c3Oc3c2cc(Br)c(O)c3Br)c2c(Cl)c(Cl)c(Cl)c(Cl)c21", "AC50": "6.54 µM (active)"},
      {"smiles": "CC(C)(COC(=O)c1ccccc1)COC(=O)c1ccccc1", "AC50": "31.5 µM (active)"},
      {"smiles": "CCn1c2ccccc2c2cc(N)ccc21", "outcome": "inactive"},
      {"smiles": "COc1cc(C=O)ccc1OC(=O)C(C)C", "outcome": "inactive"}
    ]}
  ]
}
